The source of these data is paper PMC4336329 (PLoS ONE, 2015).

In all, about 310,000 compounds went through this assay and about 14,000 (4.5%) showed an effect of 50% or more. The effect is printed as a negative number. Many of the other results were omitted from the sample, so strong results are more common in it than they were.
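Also: peak tail current of the secondary pulse compared with the same well before compound.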

Chain of human ether-à-go-go-related gene (hERG) potassium channel (Q12809 whole entry, looked up): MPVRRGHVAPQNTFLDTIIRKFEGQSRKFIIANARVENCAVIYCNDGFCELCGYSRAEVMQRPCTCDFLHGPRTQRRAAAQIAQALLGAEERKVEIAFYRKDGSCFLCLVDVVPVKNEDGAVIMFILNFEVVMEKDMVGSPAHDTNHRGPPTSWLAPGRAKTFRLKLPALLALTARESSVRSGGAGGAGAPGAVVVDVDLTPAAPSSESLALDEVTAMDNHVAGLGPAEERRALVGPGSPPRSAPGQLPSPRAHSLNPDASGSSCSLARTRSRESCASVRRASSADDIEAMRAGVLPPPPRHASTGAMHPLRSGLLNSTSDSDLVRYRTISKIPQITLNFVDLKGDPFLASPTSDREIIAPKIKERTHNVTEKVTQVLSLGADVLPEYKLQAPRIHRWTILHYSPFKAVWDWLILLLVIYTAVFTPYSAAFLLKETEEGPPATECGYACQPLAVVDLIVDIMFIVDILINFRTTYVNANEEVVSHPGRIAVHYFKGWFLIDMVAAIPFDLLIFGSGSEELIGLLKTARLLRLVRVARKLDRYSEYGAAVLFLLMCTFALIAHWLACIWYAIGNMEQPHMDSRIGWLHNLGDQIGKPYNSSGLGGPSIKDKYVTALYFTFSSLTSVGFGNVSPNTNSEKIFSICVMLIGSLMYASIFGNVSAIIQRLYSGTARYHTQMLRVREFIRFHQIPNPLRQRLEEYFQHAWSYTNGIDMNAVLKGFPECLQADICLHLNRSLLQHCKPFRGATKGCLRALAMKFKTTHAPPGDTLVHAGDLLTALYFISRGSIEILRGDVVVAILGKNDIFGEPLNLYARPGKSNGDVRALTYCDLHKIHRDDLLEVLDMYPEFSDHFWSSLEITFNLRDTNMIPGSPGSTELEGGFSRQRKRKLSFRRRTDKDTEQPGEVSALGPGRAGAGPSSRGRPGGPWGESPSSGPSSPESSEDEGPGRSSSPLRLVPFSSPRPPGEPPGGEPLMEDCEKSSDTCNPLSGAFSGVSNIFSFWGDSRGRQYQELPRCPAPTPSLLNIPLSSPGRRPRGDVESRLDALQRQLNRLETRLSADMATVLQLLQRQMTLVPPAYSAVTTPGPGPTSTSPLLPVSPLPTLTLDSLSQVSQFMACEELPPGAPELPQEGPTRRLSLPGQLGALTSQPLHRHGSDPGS

The assay addresses human ether-à-go-go-related gene (hERG) potassium channel (human, UniProt Q12809). The assay can be described thus: primary screen, population patch clamp on CHO cells stably expressing hERG; higher = less effect of the substance.
`CN(C)C=Nc1ncc2c3ccccc3n(CCN(C)C)c2c1C#N`: the “hERG current change (%, negative = inhibition) at 10uM” value came to -15.7%.

Consider `COc1ccc(CCNC(=O)c2cc3c(=O)n4ccccc4nc3n(C3CCCCC3)c2=N)cc1`, for which the “hERG current change (%, negative = inhibition) at 10uM” value is on record as -81.3%.

`COc1ccc(OCC(O)CN(C2CCCCC2)C2CCCCC2)cc1.Cl` (stereo not shown): the “hERG current change (%, negative = inhibition) at 10uM” value is listed as -59.5%.

For the molecule `Cc1ccc(S(=O)(=O)N2CCN(c3ccccn3)CC2)cc1`, the “hERG current change (%, negative = inhibition) at 10uM” value turned out to be 4.96%.

Regarding `COc1cc(S(=O)(=O)NCCN2CCOCC2)ccc1-n1cnnn1`, the “hERG current change (%, negative = inhibition) at 10uM” value is 17.5%.

Regarding `COc1ccc(NC(C)=O)cc1S(=O)(=O)N(C)Cc1c(C)nn(-c2ccccc2)c1C`, the “hERG current change (%, negative = inhibition) at 10uM” value amounted to -13%.

Take `C(=N\Nc1nc(-c2ccccc2)cs1)/c1cccnc1`: the “hERG current change (%, negative = inhibition) at 10uM” value is given as -59.5%.

For the molecule `O=C(NCCCN1CCCC1=O)NC1CCCCC1`, the “hERG current change (%, negative = inhibition) at 10uM” value was 10.9%.

As to `CCOC(=O)c1nn(-c2ccccc2F)c(-c2ccccc2)c1C(=O)c1ccccc1`, the “hERG current change (%, negative = inhibition) at 10uM” value was 7.34%.

As to `O=C(Nc1ccc(Cl)c([N+](=O)[O-])c1)c1ccc(NCCCN2CCOCC2)c([N+](=O)[O-])c1`, the “hERG current change (%, negative = inhibition) at 10uM” value is -10.2%.

Take `O=S(=O)(c1cccs1)N1CCC(CO)(Cc2ccc(Cl)cc2)CC1`: the “hERG current change (%, negative = inhibition) at 10uM” value is listed as -7.74%.

In the case of `Fc1ccccc1N1CC(c2ccccc2)C(c2cccs2)=N1` (stereo not shown), the “hERG current change (%, negative = inhibition) at 10uM” value was determined as 9.56%.

For `CN1C(C(=O)NCc2cccc(Br)c2)CC2Cn3c(nc4cc(Cl)c(Cl)cc43)C21` (stereo not shown), the “hERG current change (%, negative = inhibition) at 10uM” value is -75.8%.

Turning to `COc1ccc(O)c(C(=O)/C=C/c2cc3ccccc3o2)c1`, the “hERG current change (%, negative = inhibition) at 10uM” value is 7.22%.

As to `Cc1cc(C(=O)NNC(=O)c2ccc(C)s2)c(C)o1`, the “hERG current change (%, negative = inhibition) at 10uM” value is listed as 3.91%.

On to `CCOc1ccccc1Nc1nnc(SCC(=O)Nc2cc(C)on2)s1`, for which the “hERG current change (%, negative = inhibition) at 10uM” value is on record as 6.14%.

Consider `Cc1ccc(C(C2=C(O)CC(C)(C)CC2=O)C2C(=O)CC(C)(C)CC2=O)s1` (stereo not shown), for which the “hERG current change (%, negative = inhibition) at 10uM” value was found to be 14.9%.

Take `Cc1nn2c(C(F)(F)F)c3c(nc2c1-c1ccccc1)CCC3`: the “hERG current change (%, negative = inhibition) at 10uM” value is 19.1%.

As to `Cc1ccc(CSc2nnc(-c3cccnc3)n2N)cc1`, the “hERG current change (%, negative = inhibition) at 10uM” value was 18%.

For the molecule `O=C(CCCCn1c(=O)[nH]c2ccccc2c1=O)NCc1ccc2c(c1)OCO2`, the “hERG current change (%, negative = inhibition) at 10uM” value is -6.99%.

For `CC1CCC(C)(NS(=O)(=O)OCC(Cl)(Cl)Cl)CC1` (stereo not shown), the “hERG current change (%, negative = inhibition) at 10uM” value was -21.7%.

Consider `CCOCCCn1c(SCC(=O)Nc2cccc(OC)c2)nc2ccccc2c1=O`, for which the “hERG current change (%, negative = inhibition) at 10uM” value is reported as -58.4%.

On to `CCCNS(=O)(=O)c1ccc2c(c1)CCCN2C(C)=O`, for which the “hERG current change (%, negative = inhibition) at 10uM” value worked out at -4.81%.

Regarding `COc1ccc(-c2nn(CCC#N)cc2C(=O)Nc2cccc(C(=O)O)c2)cc1OC`, the “hERG current change (%, negative = inhibition) at 10uM” value stood at 20.9%.

For the molecule `C=CCN1C(=O)NC(=O)/C(=C/c2ccoc2)C1=O`, the “hERG current change (%, negative = inhibition) at 10uM” value is 20.5%.

`Cn1c2ccccc2c(=O)c2cc(C#Cc3ccccn3)ccc21`: the “hERG current change (%, negative = inhibition) at 10uM” value was -0.776%.

As for `O=C(COc1ccc(S(=O)(=O)NC2CCCCC2)cc1)NCc1cccnc1`, the “hERG current change (%, negative = inhibition) at 10uM” value was determined as 2.91%.

Turning to `CSc1nc(N)nc(C(C)C)n1`, the “hERG current change (%, negative = inhibition) at 10uM” value was -5.59%.

For `CCC(C)(C)n1nnnc1C(c1ccc(OC)c(OC)c1)N1CCN(c2ccc(F)cc2)CC1.Cl` (stereo not shown), the “hERG current change (%, negative = inhibition) at 10uM” value was -72.9%.

On to `CCC(c1nnc(SCC(=O)NCCc2ccc(Cl)cc2Cl)o1)N(C)C` (stereo not shown), for which the “hERG current change (%, negative = inhibition) at 10uM” value is -19.9%.

As for `CN(C)CCN(Cc1ccco1)C(=O)c1cc2c(Cl)nc3ccccc3c2s1`, the “hERG current change (%, negative = inhibition) at 10uM” value is reported as -70.1%.

With `COc1cc2nc(SCC(=O)c3ccc(Br)cc3)n3nc(C)nc3c2cc1OC`, the “hERG current change (%, negative = inhibition) at 10uM” value is recorded as -17.7%.

As to `Cc1cccc(COCC(Cc2ccccc2)N2CCN(C(=O)c3cccc(Cl)c3)CCC2=O)c1` (stereo not shown), the “hERG current change (%, negative = inhibition) at 10uM” value is -15.1%.

Take `Cn1c(N2CCN(C(=O)NC34CC5CC(CC(C5)C3)C4)CC2)nc2ccccc21`: the “hERG current change (%, negative = inhibition) at 10uM” value is 23.2%.

On to `CC(=O)Nc1ccc(S(=O)(=O)N2CCCC2C(=O)Nc2ccc(F)cc2)cc1` (stereo not shown), for which the “hERG current change (%, negative = inhibition) at 10uM” value was 11.2%.

Take `CCCNC(=O)c1ccc(N2CCC3(CC2)CC(c2ccc(Cl)cc2)=NO3)c([N+](=O)[O-])c1`: the “hERG current change (%, negative = inhibition) at 10uM” value is -74.7%.

For `Cc1ccccc1N1CCN(CCC(=O)Nc2ccc(F)cc2)CC1`, the “hERG current change (%, negative = inhibition) at 10uM” value was -67.5%.

In the case of `O=C(COc1ccc(Br)cc1Cl)NC(=S)N1CCc2ccccc21`, the “hERG current change (%, negative = inhibition) at 10uM” value was 21.7%.

For the molecule `CCc1ccc(NC(=O)Nn2cnnc2)cc1`, the “hERG current change (%, negative = inhibition) at 10uM” value is given as 23.7%.

Regarding `COc1ccc(NC(=O)CSc2nc(=O)n(CCN3CCOCC3)c3c2CCC3)cc1`, the “hERG current change (%, negative = inhibition) at 10uM” value is given as 0.105%.

Consider `CCCCC(=O)Nc1ccc2c(c1)C(=O)NC2=O`, for which the “hERG current change (%, negative = inhibition) at 10uM” value is on record as 2.21%.

Regarding `COc1cc(/C=C2\OC(=O)c3c(OC)cccc32)ccc1O`, the “hERG current change (%, negative = inhibition) at 10uM” value is 15.6%.

As to `CSc1sc(C(=O)N2CCCCC2)c(-c2cccs2)c1C#N`, the “hERG current change (%, negative = inhibition) at 10uM” value is recorded as -27.7%.

Turning to `Cc1ccc(S(=O)(=O)N(C)Cc2cc3ccccc3[nH]c2=O)cc1`, the “hERG current change (%, negative = inhibition) at 10uM” value was -15.7%.

For `O=C(O)C(=O)O.c1ccc(COc2cccc(CN3CCCCC3)c2)cc1`, the “hERG current change (%, negative = inhibition) at 10uM” value is recorded as -19.2%.

For the molecule `O=C(/C=C/c1ccc(F)cc1)Nc1cc(S(=O)(=O)N2CCOCC2)ccc1N1CCCC1`, the “hERG current change (%, negative = inhibition) at 10uM” value was -70.9%.
